The nature of assay [1]: U-118MG Cancer Cell Toxicity qHTS against the NCATS CANVASS Library (AID 1347351). Further: potency means the concentration at half of the fitted maximal effect. An outline of the steps: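 Following a 4 h pre-incubation of 1000 seeded cells, compounds were pinned in an 11-pnt dilution series and left for 72 h; viability then came from CellTiter-Glo.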
(In general: In qHTS, concentration-response curves come from the screen itself.)

A short description of assay [2]: HPAF-II 24hr Apoptosis Induction qHTS against the NCATS CANVASS Library (AID 1347356). An outline of the steps: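 500 HPAF-II cells/well; compounds in 11-pnt qHTS; 24 h, 37 C/5% CO2; Caspase-Glo 3/7 added, 15 min RT dark; luminescence read. Doxorubicin control.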
Assay [3] is described as follows: HEK293 18hr Apoptosis Induction qHTS against the NCATS CANVASS Library (AID 1347357). An outline of the steps:
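HEK293 cells (500/well, DMEM + 10% FBS) treated with an 11-point series for 18 h at 37 degrees C. Caspase-3/7 activity read by Caspase-Glo luminescence after 15 min at room temperature.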

Assay [4] can be described thus: HPAF-II 18hr Apoptosis Induction qHTS against the NCATS CANVASS Library (AID 1347360). The method, boiled down: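 HPAF-II cells at 500/well were exposed for 18 h at 37 C to an 11-point compound series. Caspase-3/7 activity was read by Caspase-Glo luminescence after 15 min at RT.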
Assay [5] can be described thus: HEK293 12hr Apoptosis Induction qHTS against the NCATS CANVASS Library (AID 1347361). The method, boiled down: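 HEK293 cells (500/well) were exposed to an 11-point qHTS concentration series for 12 hours at 37 degrees C. Caspase-3/7 activity was then read by DEVD-substrate luciferase luminescence after 15 min at room temperature.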
For assay [6], the system named is NAD(P)H diaphorase (Clostridium kluyveri). Nature of the assay: Diaphorse counterscreen qHTS: Assay Interference Panel against the NCATS CANVASS Library (AID 1347362). The method, boiled down: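 Clostridium kluyveri diaphorase in PBS with 0.01% Tween-20 was preincubated 15 min at room temperature in the dark with compounds (11-point series). Resorufin fluorescence (ex 525/20, em 598/25) was read 5 min after adding resazurin/NADH.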
In general terms: A counterscreen serves to expose hits that act by an unwanted route or on another target.

A short description of assay [7]: KB-3-1 Cancer Cell Toxicity qHTS against the NCATS CANVASS Library (AID 1347366). Further: nearly all actives have a fitted effect of over 75% in size. An outline of the steps:
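KB-3-1 cells (500/well) in DMEM with 10% FBS were exposed to compounds for 72 h at 37C. Viability was read by CellTiter-Glo luminescence.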

Assay [8] is described as follows: MCF7 Cancer Cell Toxicity qHTS against the NCATS CANVASS Library (AID 1347369). An outline of the steps: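 MCF7 cells (500/well) were exposed 72 h at 37 °C to compounds in an 11-point series. Viability was read as ATP content by CellTiterGlo luminescence.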
The nature of assay [9]: qHTS for ATAD5 Antagonist screened against the NCATS CANVASS Library (AID 1347370).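 Further: HEK293T cells carrying an ATAD5 luciferase reporter co-treated with 10 µM 5-fluorouridine; series mostly up to about 46 µM; nearly all actives have a fitted effect of over 65% in size.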 The method, boiled down: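 HEK293T-ATAD5 luc reporter, 2000 cells/well; 5hr attach; cpd + 10 uM 5-FUrd; 16hr 37C, 5% CO2. Readouts: CellTiter-Fluor fluorescence (1hr), then Amplite luciferase luminescence (30min RT).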
Assay [10] can be described thus: J3T Cancer Cell Toxicity qHTS against the NCATS CANVASS Library (AID 1347371). An outline of the steps: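 Dog glioma J3T, 500 cells/well; cpd 11-pt qHTS; 72 hr, 37C/5% CO2; CellTiterGlo ATP luminescence readout.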
Assay [11] has as its target Nuclear receptor subfamily 1 group I member 3 (Homo sapiens) (UniProt Q14994). Nature of the assay: qHTS for Constitutive Androstane Receptor (CAR) Antagonist screened against the NCATS CANVASS Library (AID 1347372).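 Further: cells stimulated with 50 nM CITCO agonist so inhibition reflects antagonism; series mostly up to about 46 µM.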 The method, boiled down: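 Cells were seeded and left 4hr to attach, then received compound at 11 concentrations and 50 nM CITCO. Following 24hr incubation, fluorescence viability and luciferase luminescence were read sequentially.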

The target is the same in assay [12]. Nature of the assay: qHTS for Constitutive Androstane Receptor (CAR) Agonist screened against the NCATS CANVASS Library (AID 1347373).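 Further: every well also contained 1.5 µM PK11195 alongside the test compound.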 Further: potency means the concentration at half of the fitted maximal effect. An outline of the steps:
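Luciferase read-out (ONE-Glo, 30 min RT) of CYP2B6-2.2kb promoter activity in double-stable HepG2-hCAR cells after 24hr compound exposure with 1.5uM PK11195 present; viability measured first by CellTiter-Fluor.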

The nature of assay [13]: 10-beta competent E. coli microbial cell viability qHTS against the NCATS CANVASS Library (AID 1347376). Further: series mostly up to about 46 µM. An outline of the steps: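 Luminescence from BacTiter-Glo ATP detection served as the viability read-out; bacteria (0.2 OD) had been incubated overnight at 37C with pin-transferred compounds at 11 concentrations.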
A short description of assay [14]: qHTS for H2AX Agonists against the NCATS CANVASS Library (AID 1347378). An outline of the steps: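 CHO-K1 cells (1000/well, overnight at 37C) exposed to compounds at several concentrations for 3 hr at 37C, 0.76% DMSO final. Lysates read by TR-FRET (phospho-H2AX S139 Eu-cryptate antibody / H2AX-d2 antibody) after 24 hr at room temperature; 665/615 nm ratio.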
Assay [15] in a line: qHTS for Inflammasome Signaling Inhibitors: IL-1-beta AlphaLISA screen against the NCATS CANVASS Library (AID 1347379).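 Further: human THP-1 cells primed with LPS then triggered with ATP.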 An outline of the steps: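 THP-1, 1 hr compound pre-incubation, then LPS 250 ng/mL + ATP 1.25 mM (final); 16 hr total with compound; IL-1B AlphaLISA, ex 680/em 615 nm; 11-point qHTS, up to 57.5 uM final.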
The nature of assay [16]: Cytotoxicity qHTS for assessment of Hepg2 cells membrane integrity screened against the NCATS CANVASS Library (AID 1347387). An outline of the steps: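 LDH release read by fluorescence (560 nm ex/590 nm em) after CytoTox-ONE addition and 10 min RT; signal tracks lysed cells. HepG2, 2000 cells/well, plated overnight; compound 5 hr, 37C, 5% CO2, final 0.59 nM - 46 uM, 11 points.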

A short description of assay [17]: Secretion counterscreen for inhibitors of the SERCaMP assay screened against the NCATS CANVASS Library (AID 1347390).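 Further: light from luciferase secreted into medium read as a measure of general secretion; series mostly up to about 77 µM.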 An outline of the steps: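 SH-SY5Y cells with constitutively secreted GLuc reporter, 1000 cells/well, treated 20 h at 37C with compounds at 0.001 - 77 uM final; secreted luciferase read as luminescence after coelenterazine; Brefeldin A as positive control.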

The nature of assay [18]: Vero-766 cells viability qHTS against the NCATS CANVASS Library: Counterscreen for Zika virus inhibition assay (AID 1347394). Further: series mostly up to about 46 µM; nearly all actives have a fitted effect of over 60% in size. An outline of the steps:
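Vero 766 cells (1000/well), without Zika virus, were exposed to compounds for 72 h at 37C. Viability was measured by CellTiter Glo luminescence. Media-only wells served as 100% inhibition.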

Assay [19] can be described thus: Viability qHTS for inhibitors of the SERCaMP assay screened against the NCATS CANVASS Library (AID 1347400). Further: series mostly up to about 92 µM; nearly all actives have a fitted effect of over 70% in size. The method, boiled down: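 CellTiter-Glo luminescence readout after 48 h compound exposure (11-pnt qHTS series) of SH-SY5Y-GLuc SERCaMP MJH297 cells seeded at 1000 cells/well; bortezomib positive control.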
Assay [20] in a line: Redox Reaction Profiling qHTS: Assay Interference Panel against the NCATS CANVASS Library (AID 1347401). An outline of the steps: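 Quantitative HTS over an 11-point series was run in HEPES pH 7.3 with 50 mM NaCl, 200 uM DTT and 5 uM resazurin. Initial and 15-min resorufin fluorescence readings were taken.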

The structures appear in SMILES notation. Results filed as inconclusive are left out. Calls of active or inactive are those of the source. The call rests on the fitted dose curve; in most records, active means well fitted curve in the direction sought with a large enough effect; inconclusive means small, poorly fitted or top-dose-only effect, or another doubt; inactive means no such curve, though single readings can be large; an effect the other way counts as inactive or inconclusive.

Sequence of Nuclear receptor subfamily 1 group I member 3 (Homo sapiens) (Q14994 whole entry, looked up): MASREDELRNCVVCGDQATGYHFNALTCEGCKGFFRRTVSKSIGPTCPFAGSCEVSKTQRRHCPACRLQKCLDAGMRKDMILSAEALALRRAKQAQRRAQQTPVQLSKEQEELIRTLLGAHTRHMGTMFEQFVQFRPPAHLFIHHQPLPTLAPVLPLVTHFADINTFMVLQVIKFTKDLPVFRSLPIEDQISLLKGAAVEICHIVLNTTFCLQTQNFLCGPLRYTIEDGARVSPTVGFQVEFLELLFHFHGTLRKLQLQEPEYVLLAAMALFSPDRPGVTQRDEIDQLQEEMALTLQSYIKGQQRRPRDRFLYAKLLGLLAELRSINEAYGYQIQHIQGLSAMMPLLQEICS

In the case of `CO[C@@H](C[C@@H](C)[C@@H](O)/C=C/C=C/CNC(=O)C(C)(C)[C@H](O)\C(C)=C/C=C\C=C\Cc1cnco1)[C@]1(O)[C@@H](C)C(=O)N(C)[C@@]12COC2=O`, the Potency result in assay [1], in assay [3], in assay [4], in [6], in assay [7] and in assay [8] was “inactive” in each case. Further, the Potency result in assay [9], in assay [10], in assay [11], in [12], in assay [14] and in assay [15] was “inactive” in each case. Further, the Potency result in assay [17], in assay [18], in assay [19] and in [20] was “inactive” throughout. In addition, the result in assay [2], in assay [5], in assay [13] and in assay [16] was inactive.

For the compound `CN1CC[C@@]23c4ccccc4N[C@@H]1[C@@]21CCN(C)[C@@H]3Nc2ccccc21`, the Potency result in assay [1], in assay [3], in assay [4], in assay [6], in [7] and in [8] was “inactive” each time. For the same compound, the Potency result in assay [9], in assay [10], in [11], in [12], in assay [14] and in [17] was “inactive” in each case. For the same compound, the Potency result in assay [18], in [19] and in [20] was “inactive” each time. The compound was called inactive in [2], in [5], in [13] and in [16].

With `O=Cc1ccc2n1C[C@]1(OC2)O[C@H](CO)[C@@H](O)[C@@H]1O`, the Potency entry in assay [1], in [3], in [4], in [6], in assay [7] and in assay [8] was “inactive” throughout. The Potency result in assay [9], in assay [10], in assay [11], in assay [12], in assay [14] and in assay [15] was “inactive” throughout. For the same compound, the Potency result in [17], in assay [18], in assay [19] and in assay [20] was “inactive” each time. For the same compound, the call in assay [2], in assay [5], in assay [13] and in [16] was inactive.

Take `COC(=O)[C@@]1(C)CCC[C@]2(C)c3cc(OC)ccc3CC[C@@H]12`: the Potency entry in [1], in [3], in assay [4], in assay [6], in assay [7] and in [8] was “inactive” each time. The Potency result in assay [9], in assay [10], in assay [11], in assay [14], in assay [15] and in assay [17] was “inactive” throughout. For the same compound, the Potency result in [18], in assay [19] and in [20] was “inactive” in each case. Besides, the compound was classed as inactive in [2], in [5], in assay [13] and in [16].

Regarding `O=C1CC(c2ccc(O)cc2)Oc2ccccc21` (configuration not stated), the Potency result in assay [1], in assay [3], in assay [4], in assay [6], in [7] and in assay [8] was “inactive” throughout. The Potency result in assay [9], in assay [10], in [11], in [14], in [18] and in [20] was “inactive” each time. Besides, the call in assay [2], in [5] and in assay [16] was inactive. The Potency in assay [12] was 23.4 µM (active).

In the case of `CC(=O)c1c(C)cc2c(c1O)C(=O)c1c(O)cc(O)cc1C2=O`, the Potency result in [1], in assay [3], in assay [4], in assay [6], in assay [7] and in [8] was “inactive” throughout. Besides, the Potency entry in assay [9], in assay [10], in [11], in [12], in assay [14] and in [15] was “inactive” in each case. Further, the Potency entry in [17], in assay [18], in assay [19] and in [20] was “inactive” throughout. Moreover, the call in [2], in assay [5], in assay [13] and in assay [16] was inactive.

Take `O=Cc1ccc2n1C[C@]1(C[C@H](O)[C@@H](CO)O1)OC2`: the Potency result in assay [1], in assay [3], in assay [4], in assay [6], in assay [7] and in assay [8] was “inactive” in each case. Further, the Potency entry in [9], in [10], in assay [11], in [12], in assay [14] and in assay [15] was “inactive” throughout. Besides, the Potency result in [17], in assay [18], in [19] and in [20] was “inactive” throughout. In addition, the compound was called inactive in assay [2], in assay [5], in assay [13] and in assay [16].

On to `CC(C)=CCCC(C)(O)[C@H]1CC=C(C)C(O)C1` (some centres not stated), for which the Potency entry in [1], in assay [3], in assay [4], in assay [6], in assay [7] and in assay [8] was “inactive” in each case. Besides, the Potency result in assay [9], in [10], in [11], in assay [12], in assay [14] and in assay [15] was “inactive” in each case. Besides, the Potency result in assay [17], in assay [18], in assay [19] and in assay [20] was “inactive” in each case. The result in assay [2], in [5], in assay [13] and in [16] was inactive.

With `COc1cc2oc3ccccc3c(=O)c2cc1OC`, the values for the Potency in assay [1] and in assay [12] were 30.6 µM (active) and 38.2 µM (active), respectively. Also, the compound was classed as inactive in assay [2], in assay [5], in assay [13] and in assay [16]. The Potency result in [3], in assay [4], in assay [6], in assay [7], in [8] and in [9] was “inactive” in each case. In addition, the Potency entry in assay [10], in assay [11], in [14], in assay [17], in assay [19] and in assay [20] was “inactive” each time.

The record behind these values is PubChem BioAssay (NCATS).
